Test results taken from PMC4336329 (PLoS ONE, 2015).
The campaign covered roughly 310,000 compounds. About 14,000 (4.5%) showed an effect of 50% or more. Effects have a minus sign here. Only a selection was taken, and strong results are over-represented in it overall.

target: human ether-à-go-go-related gene (hERG) potassium channel (human, UniProt Q12809); experiment: primary screen, population patch clamp on CHO cells stably expressing hERG; higher = less effect of the substance
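Also: peak tail current of the secondary pulse compared with the same well before compound.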

Sequence of human ether-à-go-go-related gene (hERG) potassium channel (Q12809 whole entry, looked up): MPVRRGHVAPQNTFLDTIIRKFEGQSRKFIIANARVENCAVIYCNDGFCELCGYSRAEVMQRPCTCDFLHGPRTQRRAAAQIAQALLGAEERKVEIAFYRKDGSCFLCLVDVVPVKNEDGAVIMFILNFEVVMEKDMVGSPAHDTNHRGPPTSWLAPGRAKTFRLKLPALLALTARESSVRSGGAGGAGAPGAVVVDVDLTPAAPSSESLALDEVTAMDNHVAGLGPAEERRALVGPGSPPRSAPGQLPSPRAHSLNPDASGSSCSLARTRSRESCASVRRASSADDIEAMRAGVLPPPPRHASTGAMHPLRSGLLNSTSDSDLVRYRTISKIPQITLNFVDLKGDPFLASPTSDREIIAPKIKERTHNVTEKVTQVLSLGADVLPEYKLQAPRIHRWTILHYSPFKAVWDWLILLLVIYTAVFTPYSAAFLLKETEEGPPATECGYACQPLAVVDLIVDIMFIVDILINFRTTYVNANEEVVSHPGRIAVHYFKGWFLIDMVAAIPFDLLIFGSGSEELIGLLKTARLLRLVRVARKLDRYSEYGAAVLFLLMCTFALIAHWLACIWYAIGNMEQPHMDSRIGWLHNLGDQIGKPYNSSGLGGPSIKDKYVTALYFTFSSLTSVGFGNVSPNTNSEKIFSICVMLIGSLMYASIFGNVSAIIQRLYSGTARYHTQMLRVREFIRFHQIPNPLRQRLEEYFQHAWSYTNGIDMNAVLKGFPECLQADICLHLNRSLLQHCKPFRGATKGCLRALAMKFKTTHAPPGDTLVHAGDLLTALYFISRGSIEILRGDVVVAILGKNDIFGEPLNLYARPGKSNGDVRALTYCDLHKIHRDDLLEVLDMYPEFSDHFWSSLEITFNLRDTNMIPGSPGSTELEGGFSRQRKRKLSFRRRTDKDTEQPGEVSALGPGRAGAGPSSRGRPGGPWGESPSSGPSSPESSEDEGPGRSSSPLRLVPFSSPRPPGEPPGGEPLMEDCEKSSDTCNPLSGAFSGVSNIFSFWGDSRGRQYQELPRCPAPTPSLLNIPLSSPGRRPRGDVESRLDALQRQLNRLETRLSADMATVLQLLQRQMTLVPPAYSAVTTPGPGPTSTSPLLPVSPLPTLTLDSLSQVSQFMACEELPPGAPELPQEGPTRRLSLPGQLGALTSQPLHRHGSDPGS

Going from COc1cc(/C=N\NC(=O)c2ccc(C)nc2)ccc1OC(=O)c1cccc(F)c1 to Cc1cc(N/N=C/c2ccc(F)cc2)nc(NCc2ccccc2)n1, the “hERG current change (%, negative = inhibition) at 10uM” value falls from -8.51% to -64.2%.

Compared with COc1ccccc1-c1cc(C(=O)N2CCCC2)no1, COc1ccccc1NS(=O)(=O)c1ccc(O)c(NC(=S)NCC2CCCO2)c1 (stereo not drawn) is higher in “hERG current change (%, negative = inhibition) at 10uM” value: -8.67% for the first, 7% for the second.

Compared with Cc1ccc(S(=O)(=O)/N=C(/Nc2ccc(F)cc2F)c2ccccc2)cc1, Cc1ccc(Nc2cc(C)nc(NCc3ccccc3)n2)cc1 is lower in “hERG current change (%, negative = inhibition) at 10uM” value: 12.9% for the first, -5.08% for the second.

First: COC(=O)c1ccc(NC(=S)Nc2cccc(C)n2)cc1
Second: CCOC(=O)c1ccc(NC(=O)c2nn(CC)cc2Br)cc1
The “hERG current change (%, negative = inhibition) at 10uM” value of the first is lower: -0.48% for the first, 5.3% for the second.

First: O=C(COC(=O)c1c(F)cccc1Cl)NC(=O)Nc1ccc2c(c1)OCCO2
Second: O=C(CN1C(=O)c2ccccc2C1=O)NCC(=O)OCC(=O)c1ccc(Cl)cc1
The “hERG current change (%, negative = inhibition) at 10uM” value of the first is lower: 12.4% for the first, 16.2% for the second.

First: CC(=NCCO)c1c(O)n(C2CCCCC2)c(=O)[nH]c1=O
Second: Cc1cc(NC(=O)C2CCCCC2)nc2c1c(=O)oc1ccccc12
The “hERG current change (%, negative = inhibition) at 10uM” value of the first is lower: -5.36% for the first, 3.61% for the second.

First: CC1CN(C2=NC(=O)/C(=C/c3ccncc3)S2)CC(C)O1 (stereo not drawn)
Second: CC(NC(=O)c1cc(F)c(F)cc1Cl)c1ccncc1 (stereo not drawn)
The “hERG current change (%, negative = inhibition) at 10uM” value of the first is lower: -14.5% for the first, 1.1% for the second.

Compared with CCN1CCCC1CNC(=O)c1ccc2c(c1)N(Cc1cccc(Cl)c1)C(=O)c1ccccc1S2(=O)=O (stereo not drawn), CCCN(C(=O)c1ccccc1Cc1ccccc1)C1CCS(=O)(=O)C1 (stereo not drawn) is higher in “hERG current change (%, negative = inhibition) at 10uM” value: -39.7% for the first, -0.454% for the second.

First: CCOc1ccc2nc(N(CCN(C)C)C(=O)c3cc4ccccc4cc3OC)sc2c1.Cl
Second: CCOc1ccc2nc(N(Cc3ccccc3)C(=O)CCNC(C)=O)sc2c1
The “hERG current change (%, negative = inhibition) at 10uM” value of the first is higher: 1.72% for the first, -61% for the second.

Going from COc1ccc2nc(N(Cc3ccccc3)C(=O)CCNC(C)=O)sc2c1 to CC(=O)NCCC(=O)N(Cc1ccccc1)c1nc2c(C)cccc2s1, the “hERG current change (%, negative = inhibition) at 10uM” value falls from -8.54% to -57.4%.

First: CCCC(=O)N(CCN1CCOCC1)c1nc2c(C)cccc2s1.Cl
Second: Cc1cccc2sc(N(CCN3CCOCC3)C(=O)CCS(=O)(=O)c3ccccc3)nc12.Cl
The “hERG current change (%, negative = inhibition) at 10uM” value of the first is higher: -7.14% for the first, -13.3% for the second.

Going from CCCc1ccc(C(C)NC(=S)NCc2ccc(F)cc2)cc1 (stereo not drawn) to COC(=O)c1ccc(CSc2ccc3nnc(-c4ccc(F)cc4)n3n2)o1, the “hERG current change (%, negative = inhibition) at 10uM” value falls from 18.6% to -29.1%.

Compared with CCOc1ccc(C(=O)OCC(=O)NC(C)C)cc1, COc1ccc(C(=O)OCCc2sc[n+](CC(=O)c3ccccc3)c2C)cc1.[Br-] is lower in “hERG current change (%, negative = inhibition) at 10uM” value: 22.3% for the first, -48.9% for the second.

First: CCN(CC)C(=O)C(=O)N/N=C/c1ccc(F)cc1
Second: CCN(CC)c1ccc(NC(=O)CN2CCN(CC(=O)Nc3ccc(F)cc3)CC2)cc1
The “hERG current change (%, negative = inhibition) at 10uM” value of the first is higher: 18.7% for the first, -76.4% for the second.

Compared with CCOc1ccc(-c2nnc3ccc(SCc4ccc(C(=O)OC)o4)nn23)cc1, COC(=O)c1ccc(CSc2ccc3nnc(-c4ccc(OC)cc4)n3n2)o1 is lower in “hERG current change (%, negative = inhibition) at 10uM” value: -24.4% for the first, -44.2% for the second.

First: COC(=O)c1ccc(CSc2ccc3nnc(-c4ccc(OC)c(OC)c4)n3n2)o1
Second: COC(=O)c1ccc(CSc2ccc3nnc(-c4cccc(F)c4)n3n2)o1
The “hERG current change (%, negative = inhibition) at 10uM” value of the first is higher: -15.1% for the first, -62% for the second.

Going from COC(=O)c1ccc(CSc2ccc3nnc(-c4ccccc4)n3n2)o1 to COC(=O)c1ccc(CSc2ccc3nnc(-c4ccccn4)n3n2)o1, the “hERG current change (%, negative = inhibition) at 10uM” value falls from -53.5% to -62.8%.

First: CSc1nccc(Oc2cncc(Cl)c2)n1
Second: COc1ccc(NC(=O)CSc2n[nH]c(-c3ccco3)n2)cc1
The “hERG current change (%, negative = inhibition) at 10uM” value of the first is higher: 8.61% for the first, -2.42% for the second.

First: Cc1csc(-c2cnn(-c3ccccc3)c2NC(=O)c2cccc(C(F)(F)F)c2)n1
Second: Cc1c(CCOC(=O)c2cccc([N+](=O)[O-])c2)sc[n+]1CC(=O)c1ccccc1.[Br-]
The “hERG current change (%, negative = inhibition) at 10uM” value of the first is higher: 9.98% for the first, -51.1% for the second.

First: CC(NC(=S)Nc1ccc(Cl)cc1)C(c1ccccc1)N1CCOCC1 (stereo not drawn)
Second: CCN(CC)c1ccc(NC(=O)CN2CCN(c3ccccc3F)CC2)cc1
The “hERG current change (%, negative = inhibition) at 10uM” value of the first is lower: -13% for the first, -5.61% for the second.

Compared with COc1ccc(N=C2C(=O)N3c4c(cccc42)C(C)=CC3(C)C)cc1, COc1ccc(CCNC(=O)C(=O)c2c(C)[nH]c3ccccc23)cc1 is lower in “hERG current change (%, negative = inhibition) at 10uM” value: 9% for the first, 6.09% for the second.

Going from Cc1[nH+]csc1CCOC(=O)c1ccc([N+](=O)[O-])cc1.[Cl-] to Cc1c(CCOC(=O)c2ccc([N+](=O)[O-])cc2)sc[n+]1CC(=O)c1ccccc1.[Br-], the “hERG current change (%, negative = inhibition) at 10uM” value falls from -35.4% to -63.7%.

Going from Cc1sc[n+](CC(=O)c2ccc(Br)cc2)c1C.[Br-] to Cc1c(CCOC(=O)c2ccccc2)sc[n+]1CC(=O)c1ccc(Br)cc1.[Br-], the “hERG current change (%, negative = inhibition) at 10uM” value falls from -12.7% to -77%.

Going from Cc1c(CCOC(=O)c2cc([N+](=O)[O-])cc([N+](=O)[O-])c2)sc[n+]1CCCCS(=O)(=O)[O-] to Cc1c(CCOC(=O)c2cc([N+](=O)[O-])cc([N+](=O)[O-])c2)sc[n+]1CC(=O)c1ccccc1.[Cl-], the “hERG current change (%, negative = inhibition) at 10uM” value falls from 23.4% to 5.96%.

First: Cc1ccc(C(=O)OCCc2sc[n+](Cc3ccccc3)c2C)cc1.[Cl-]
Second: Cc1c(CCOC(=O)c2ccccc2)sc[n+]1Cc1ccccc1.[Cl-]
The “hERG current change (%, negative = inhibition) at 10uM” value of the first is lower: -70.1% for the first, -32.7% for the second.

First: Cc1c(CCOC(=O)C23CC4CC(CC(C4)C2)C3)sc[n+]1Cc1ccccc1.[Cl-]
Second: Cc1c(CCOC(=O)c2cc([N+](=O)[O-])cc([N+](=O)[O-])c2)sc[n+]1CC(=O)c1ccc(Br)cc1.[Br-]
The “hERG current change (%, negative = inhibition) at 10uM” value of the first is higher: -8.89% for the first, -40.7% for the second.

First: O=C(Nc1cccnc1)c1ccc(S(=O)(=O)N2CCCCCC2)cc1
Second: CC(=O)Nc1ccc(S(=O)(=O)NNC(=O)c2ccc(S(=O)(=O)N3CCCCC3)cc2)cc1
The “hERG current change (%, negative = inhibition) at 10uM” value of the first is lower: 5.14% for the first, 6.41% for the second.

Going from CCOc1ccccc1NC(=O)CCC(=O)Nc1ccc2nc(N3CCN(C)CC3)cc(C)c2c1 to CCN(CC)c1ccc(NC(=O)CN2CCN(CC(=O)Nc3ccccc3F)CC2)cc1, the “hERG current change (%, negative = inhibition) at 10uM” value falls from 3.51% to -64.9%.

Compared with Cn1c(CCC(=O)Nc2ccc(F)cc2)nc2cc(S(=O)(=O)N3CCOCC3)ccc21, Cn1c(CCC(=O)Nc2cc(S(C)(=O)=O)ccc2Cl)nc2cc(S(=O)(=O)N3CCOCC3)ccc21 is lower in “hERG current change (%, negative = inhibition) at 10uM” value: -17.7% for the first, -25.4% for the second.

Going from CC(NC(=O)CCc1nc2cc(S(=O)(=O)N3CCOCC3)ccc2n1C)c1ccc(S(N)(=O)=O)cc1 (stereo not drawn) to CCOc1ccc(NS(=O)(=O)c2ccc(C(=O)NCCCN3CCCC3=O)cc2)cc1, the “hERG current change (%, negative = inhibition) at 10uM” value rises from -57.9% to 7.23%.

Going from Cc1cc(N/N=C/c2ccccc2)nc(NCc2ccccc2)n1 to Cc1ccc(/C=N/Nc2cc(C)nc(NCc3ccccc3)n2)cc1, the “hERG current change (%, negative = inhibition) at 10uM” value falls from -2.93% to -6.03%.

Going from CCCCOc1cc(C)nc(NCc2ccccc2)n1 to CCCCNc1cc(C)nc(NCc2ccccc2)n1, the “hERG current change (%, negative = inhibition) at 10uM” value falls from 5.5% to -59%.

Compared with CN(C)C(CNC(=O)c1cccs1)c1ccco1 (stereo not drawn), CN(C)c1ccc(NC(=O)CN2CCN(c3ccc(F)cc3)CC2)cc1 is lower in “hERG current change (%, negative = inhibition) at 10uM” value: 0.144% for the first, -4.56% for the second.

Going from CC(=O)N1c2ccc(S(=O)(=O)N3CCC(C(=O)NC4CCC(C)CC4)CC3)cc2CC1C (stereo not drawn) to CN(C)c1ccc(NC(=O)CN2CCC(C(=O)c3ccc(F)cc3)CC2)cc1, the “hERG current change (%, negative = inhibition) at 10uM” value falls from 17.3% to -32.1%.

Compared with Cc1ccc(S(=O)(=O)N(C(=O)c2ccncc2)c2ccc(OC(=O)c3ccncc3)cc2)c(C)c1, O=C(O)C(Cc1ccc(Cl)cc1)NS(=O)(=O)c1ccc(Cl)cc1 (stereo not drawn) is higher in “hERG current change (%, negative = inhibition) at 10uM” value: -0.914% for the first, 27.1% for the second.

Compared with O=S(=O)(N/N=C\c1ccc(-c2ccccc2Cl)o1)c1ccccc1, CCN(CC)c1nc(Nc2ccccc2)nc(Oc2ccc(=O)[nH]n2)n1 is lower in “hERG current change (%, negative = inhibition) at 10uM” value: 10.4% for the first, -14.2% for the second.

Going from CCN(CC)c1ccc(NC(=O)CN2CCN(c3ccccn3)CC2)cc1 to CCN(CC)c1ccc(NC(=O)CN2CCN(c3nc(C)cc(C)n3)CC2)cc1, the “hERG current change (%, negative = inhibition) at 10uM” value falls from -2.86% to -21.7%.

Compared with CN(C)c1ccc(NC(=O)CN2CCN(CC(=O)Nc3ccc(F)cc3)CC2)cc1, CCN1CCN(CC(=O)Nc2ccc(N(C)C)cc2)CC1.O=C(O)C(=O)O is higher in “hERG current change (%, negative = inhibition) at 10uM” value: -77.1% for the first, -2.52% for the second.

Compared with Br.CC(C)CC(N)C(=O)OCc1ccc([N+](=O)[O-])cc1 (stereo not drawn), COc1ccc(CN2CCOCC2)cc1 is higher in “hERG current change (%, negative = inhibition) at 10uM” value: 7.33% for the first, 10.7% for the second.

Compared with Cc1nc2nc(SCC(=O)N3CCC4(CC3)OCCO4)nn2c(C)c1Cc1ccccc1, COc1ccc(CN2CCOCCOCCOCC2)cc1 is lower in “hERG current change (%, negative = inhibition) at 10uM” value: -24.9% for the first, -58.3% for the second.

Going from COc1ccc(CN2CCOCCOCCOCCOCCOCC2)cc1 to COc1ccc(CN2CCOCCOCCOCCOCC2)cc1, the “hERG current change (%, negative = inhibition) at 10uM” value falls from -20.7% to -36%.

First: COc1ccc(CN2CCOCCOCCN(Cc3ccc(OC)cc3)CCOCCOCC2)cc1
Second: COc1ccc(CN2CCCCCC2)cc1
The “hERG current change (%, negative = inhibition) at 10uM” value of the first is lower: -77.3% for the first, -10.9% for the second.
